# ELG1 DNA repair – qHTS screen for small molecules that inhibit ELG1-dependent DNA repair in human embryonic kidney (HEK293T) cells expressing luciferase-tagged ELG1; hit rate 2.3% among 330,000; HEK293T ELG1-luciferase reporter, luminescence, 16 h; DNA damage induced by 5-fluorouridine; AID 504467, 2011; Potency, µM (series often up to 46.1 µM), actives largely listed as inhibitors; further: nearly all actives have a fitted effect of over 55% in size
#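 Step one: seed 2,000 cells per well. Step two: pin-transfer compound or DMSO alongside 5-fluorouridine. Step three: incubate 16 hr, 37 °C, 5% CO2. Step four: add ONE-Glo, wait 30 min, read luminescence.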
# Rab9 prom act – qHTS Assay for Rab9 Promoter Activators; AID 485297, 2010; Potency, µM (doses to about 9.22 µM), usual class: activators; hit rate 2.8% among 320,000; Huh7 Rab9 promoter-luciferase reporter, luminescence, 24 h; further: nearly all actives have a fitted effect of over 60% in size
#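 Promoter activation is measured as luciferase luminescence in Huh7 cells stably transfected with a Rab9 promoter–luciferase construct, following 24 h compound exposure at 37 °C and 10 min reagent incubation at ambient temperature.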
# ELG1 genotox – qHTS screen for small molecules that induce genotoxicity in human embryonic kidney (HEK293T) cells expressing luciferase-tagged ELG1; HEK293T ELG1-luciferase reporter, luminescence, 16 h; Potency, µM (top dose mostly 46 µM), usual class: activators; hit rate 1.3% among 330,000; AID 504466, 2011; further: nearly all actives have a fitted effect of over 60% in size
#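 Quantitative HTS format in 1536-well plates. HEK293T ELG1-luciferase reporter cells receive test compound and are incubated 16 hr at 37 °C, 5% CO2; ONE-Glo added, 30 min room temperature, then luminescence read.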
# FLuc modulator – qHTS profiling assay for firefly luciferase inhibitor/activator using purifed enzyme and Km concentrations of substrates (counterscreen for miR-21 project). Luciferin 4-monooxygenase (Photinus pyralis), P08659. purified FLuc, Km substrates, luminescence inhibition. Potency, µM (top dose mostly 57.5 µM), hits mostly inhibitors. hit rate 6.9% among 360,000. AID 588342, 2011; further: nearly all actives have a fitted effect of over 55% in size
# Target sequence (P08659 whole entry, looked up): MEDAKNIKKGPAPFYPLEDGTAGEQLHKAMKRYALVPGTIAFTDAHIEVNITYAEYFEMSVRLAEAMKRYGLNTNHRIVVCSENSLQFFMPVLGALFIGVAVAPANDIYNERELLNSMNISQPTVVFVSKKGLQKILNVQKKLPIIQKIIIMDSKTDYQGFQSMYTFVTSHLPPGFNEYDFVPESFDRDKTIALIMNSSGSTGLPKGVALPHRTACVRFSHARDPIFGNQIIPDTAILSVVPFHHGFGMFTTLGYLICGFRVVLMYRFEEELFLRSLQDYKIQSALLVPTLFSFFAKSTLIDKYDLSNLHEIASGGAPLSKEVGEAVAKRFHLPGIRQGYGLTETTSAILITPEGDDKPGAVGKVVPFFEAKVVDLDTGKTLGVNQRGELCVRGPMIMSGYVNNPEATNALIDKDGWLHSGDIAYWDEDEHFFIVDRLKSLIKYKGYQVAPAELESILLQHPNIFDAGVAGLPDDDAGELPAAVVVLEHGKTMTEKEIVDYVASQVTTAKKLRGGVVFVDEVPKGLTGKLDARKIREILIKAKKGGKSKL
#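 Biochemical qHTS of compounds, final roughly 60 µM downward over six points, against 10 nM purified firefly luciferase using Km concentrations of substrates (10 uM D-luciferin, 10 uM ATP) in Tris acetate pH 7.5 buffer; luminescence output.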
# NPC1 prom act – qHTS Assay for NPC1 Promoter Activators. hit rate 2.4% among 320,000. Huh7 NPC1 promoter luciferase reporter, 24 h. AID 485313, 2010. Potency, µM (doses to about 9.22 µM), hits mostly activators; further: nearly all actives have a fitted effect of over 60% in size
#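 Compounds in DMSO were transferred onto Huh7 NPC1-luciferase reporter cells pre-incubated 2 h; after 24 h at 37 °C, Amplite reagent was dispensed and luminescence recorded 10 min later.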
# SMN2 splice enh – qHTS Assay for Enhancers of SMN2 Splice Variant Expression; HEK293 SMN2-luciferase splicing reporter, luminescence, 30-36 h; Potency, µM (highest dose often 46.1 µM), most hits filed as activators; hit rate 2.8% among 210,000; further: nearly all actives have a fitted effect of over 55% in size
#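 HEK293 cells carry an SMN2 minigene-luciferase reporter in which exon 7 inclusion puts luciferase in frame. Cells were seeded at 2000 cells/well, attached for 10-12 hours, then exposed to compounds for 30-36 hours at 37C before ONE-Glo luminescence.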
# A number is an active result; i = inactive; ? = inconclusive; nt = no result shown. In the library only some 9.3% were active in any assay of this set; here they are far more common. The call rests on the fitted dose curve; in most records, active means well fitted curve in the direction sought with a large enough effect; inconclusive means small, poorly fitted or top-dose-only effect, or another doubt; inactive means no such curve, though single readings can be large; an effect the other way counts as inactive or inconclusive.
SMILES,ELG1 DNA repair,Rab9 prom act,ELG1 genotox,FLuc modulator,NPC1 prom act,SMN2 splice enh
O=c1oc(CCO)cc2ccc(-c3ccc4[nH]ccc4c3)cc12,?,i,14.6µM,2.69µM,?,nt
Cc1ccc(S(=O)(=O)NCCC(=O)NNc2c(F)c(F)cc(F)c2F)cc1,i,nt,i,nt,nt,nt
COc1ccc(-n2c(C)c([N+](=O)[O-])c3ccc(O)c(CN4CCCCC4)c32)cc1,10µM,i,i,i,i,i
COc1ccc2nc(SCC(=O)Nc3ccc4c(c3)OCCO4)[nH]c2c1,?,i,?,13µM,i,i
Oc1ccc(/C=C/c2ccc3ccccc3n2)cc1,?,?,0.259µM,0.135µM,?,2.82µM
CCOc1ccc2nc(N3CCOCC3)nc(C)c2c1,?,?,9.2µM,11µM,4µM,2.8µM
CN1C(=O)/C(=C/c2ccc3c(c2)OCO3)N=C1c1ccccc1,i,i,i,4.8µM,i,i
C=CC[C@H](CC(=O)N(CCO)Cc1ccccc1)C(=O)N[C@@H](COC(=O)[C@H](CC=C)CC(=O)OC(C)(C)C)Cc1c[nH]c2ccccc12,23µM,nt,i,nt,nt,nt
CCN(c1ccccc1)S(=O)(=O)c1nnc(NC(=O)C2CCCCC2)s1,nt,nt,nt,2.69µM,nt,nt
Cc1cc(C)cc(NC(=O)C2CCN(S(=O)(=O)c3c(C)noc3/C=C/c3ccco3)CC2)c1,nt,nt,nt,i,nt,i
O=[N+]([O-])c1ccccc1N/N=C/c1c[nH]c2ccccc12,?,i,4.1µM,4.3µM,?,13µM
CC1CCCN(Cc2c(O)ccc3c(=O)c(Oc4ccccc4Cl)c(C(F)(F)F)oc23)C1 (configuration not stated),nt,nt,nt,i,nt,i
CCN(CC)S(=O)(=O)c1ccc(N2CCOCC2)c(NC(=O)c2ccc3ccccc3c2)c1,14.6µM,i,i,i,i,i
CCOC(=O)c1c(-c2ccccc2)csc1NC(=O)c1ccc(S(=O)(=O)N2CC(C)OC(C)C2)cc1 (configuration not stated),i,i,i,i,i,i
COc1ccc(Cn2c(C(=O)O)c(CNC3CCCCC3)c3ccc(C)cc32)cc1,nt,nt,nt,i,nt,nt
COc1cc(/C=N\NC(=O)c2ccc(-c3ccccc3)cc2)cc(Br)c1O,i,i,i,10.7µM,i,nt
O=C(Nc1ccc(OC(F)(F)F)cc1)c1cccc(-n2cnnn2)c1,i,i,i,i,i,nt
CCN1C(=O)[C@H]2[C@@H](c3ccc(-c4cccc(Cl)c4)c(OC)c3)N[C@@](C)(C(=O)OC)[C@H]2C1=O,?,i,i,i,i,nt
CCOc1ccccc1N1CCN(C2=C(NS(=O)(=O)c3cccs3)C(=O)c3ccccc3C2=O)CC1,23µM,i,i,i,i,i
Cc1ccc(NC(=O)Nc2ccc(C(=O)N3CCOCC3)cc2)cc1,i,i,i,i,i,i
COc1ccc([N+](=O)[O-])cc1NC(=O)C1CCCN1S(=O)(=O)c1cccs1 (configuration not stated),i,i,i,i,i,nt
Cn1c(=NC(=O)C(C)(C)C)sc2cccc(F)c21,?,i,i,?,i,nt
COc1ccc(OC)c(/C=N/NC(=O)c2ccc(=O)[nH]n2)c1,?,i,i,i,i,nt
Cc1cc(C)c(C(=O)COC(=O)Cn2c(C)csc2=O)cc1C,i,i,i,17µM,i,nt
COc1ccccc1C(=O)Nc1nc2ccccc2[nH]1,?,i,?,0.019µM,?,nt
SMILES,ELG1 DNA repair,Rab9 prom act,ELG1 genotox,FLuc modulator,NPC1 prom act,SMN2 splice enh
Cc1cccc(CNC(=O)Cc2csc3ccccc23)c1,nt,nt,nt,?,nt,i
Cc1ccc(S(=O)(=O)CC(=O)c2ccc3c(c2)OCCO3)cc1,i,?,i,13.5µM,?,nt
CC(=O)NCCC(=O)Nc1nc(-c2c[nH]c3ccccc23)cs1,i,i,i,?,i,nt
Brc1ccc(/C=N/Nc2nc3ccccc3o2)cc1,?,1.1µM,?,1.5µM,1.6µM,nt
O=C(NCCc1c[nH]c2ccccc12)C(=O)NCC1OCCN1S(=O)(=O)c1ccccc1 (configuration not stated),i,i,i,i,i,i
COc1ccccc1C/C(N)=N/OC(=O)c1cccc([N+](=O)[O-])c1C,23µM,i,i,i,i,i
CC1(C)N([O-])c2cc([N+](=O)[O-])ccc2[N+]1=O,i,i,i,10.7µM,i,nt
Cc1ccc(OCCNC(=O)c2ccc(NC(=O)CC3SC(N4CCCC4)=NC3=O)cc2)cc1 (configuration not stated),i,i,i,i,i,nt
Cc1ccc(C(=O)OCC(=O)c2c[nH]c3ccccc23)cc1S(=O)(=O)N1CCOCC1,?,i,i,i,i,nt
COc1cc(OC)cc(C(=O)Nc2nnc(NC(=S)Nc3ccccc3)s2)c1,i,i,i,i,i,i
COc1ccc(-c2cc(C(=O)Oc3ccc(C#N)cc3)no2)cc1,nt,nt,nt,i,nt,nt
Cc1ccc2nc(/C(C#N)=C/c3ccc(-c4ccccc4C(=O)O)o3)[nH]c2c1,i,i,i,4.3µM,i,nt
COc1ccc(/C=C(\C#N)C(=O)N=CN(C)C)cc1,?,i,i,13µM,i,i
NS(=O)(=O)c1ccc(-c2ccc(/C=N/Nc3ccc(C(=O)O)cc3)o2)cc1,?,i,i,7.6µM,i,nt
COc1ccc(OC)c(NC(=O)c2cc3cc(C)ccc3n2C)c1,nt,nt,nt,i,nt,nt

# Assay outcomes as filed in PubChem.
